# About 79,000 compounds went through this panel and 15% of them were active in at least one assay; those are over-represented in the sample as a whole. The source made the active and inactive calls. Cut-off read from the data, not from the text of the source: active = growth inhibition above about 70%; inactive = the rest.
# Tests used:
# [1] = NCI Yeast Anticancer Drug Screen. Data for the rad50 strain (AID 155);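 note: 0% = growth of vehicle-only cultures of the same strain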; settings: S. cerevisiae rad50 strain growth inhibition, hits give high values
# Procedure, shortened: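 DNA repair mutant yeast, compound exposure, growth read-out; inhibition is taken relative to vehicle.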
# [2] = NCI Yeast Anticancer Drug Screen. Data for the mec2-1 strain (AID 157); settings: S. cerevisiae mec2-1 strain, hits give high values
# Procedure, shortened: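 Growth inhibition is read against vehicle-treated controls after compound exposure of the mec2-1 yeast strain, which is defective in DNA damage repair or cell cycle control.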
# [3] = NCI Yeast Anticancer Drug Screen. Data for the sgs1 mgt1 strain (AID 161);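 note: 0% = growth of cultures given vehicle only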; settings: S. cerevisiae sgs1 mgt1 strain, hits give high values
# Procedure, shortened: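 Compounds are added to genetically altered yeast, and growth is compared with cultures given vehicle alone to give percent inhibition.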
# [4] = NCI Yeast Anticancer Drug Screen. Data for the cln2 rad14 strain (AID 165);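 note: 0% = growth equal to vehicle treated cultures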; settings: S. cerevisiae cln2 rad14 strain, hits give high values
# Procedure, shortened: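 Growth inhibition, relative to vehicle-treated controls, is the read-out. The test organism is a yeast strain with defined genetic alterations, cln2 rad14.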
# [5] = NCI Yeast Anticancer Drug Screen. Data for the bub3 strain (AID 167); settings: S. cerevisiae bub3 mutant strain, hits give high values
# Procedure, shortened: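 In this screen, a yeast mutant lacking normal mitotic checkpoint function is challenged with compound. Relative growth versus vehicle gives the inhibition value.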
# [6] = NCI Yeast Anticancer Drug Screen. Data for the mlh1 rad18 strain (AID 175); settings: S. cerevisiae mlh1 rad18 strain growth inhibition, hits give high values
# Procedure, shortened: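 Cells of a genetically altered yeast strain, deficient in DNA damage repair, were treated with compound. Their growth was then compared with that of vehicle-treated cultures to give inhibition.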
# [7] = at 5.0 µM (retest, dose inferred, filed as 0.5)
# [8] = at 50.0 µM (retest, dose inferred, filed as 5.0)
SMILES,"growth inhibition [1, 7]","growth inhibition [1, 8]",growth inhibition ([1]; at 50.0 µM),"growth inhibition [2, 7]","growth inhibition [2, 8]",growth inhibition ([2]; at 50.0 µM),"growth inhibition [3, 7]","growth inhibition [3, 8]",growth inhibition ([3]; at 50.0 µM),"growth inhibition [4, 7]","growth inhibition [4, 8]",growth inhibition ([4]; at 50.0 µM),"growth inhibition [5, 7]","growth inhibition [5, 8]",growth inhibition ([5]; at 50.0 µM),"growth inhibition [6, 7]","growth inhibition [6, 8]",growth inhibition ([6]; at 50.0 µM)
O=C1/C(=C/N2CCN(c3ccccc3)CC2)Cc2c(Cl)cccc21,13% (inactive),-2% (inactive),77.3% (active),7% (inactive),91% (active),98.2% (active),7% (inactive),4% (inactive),64.3% (inactive),64% (inactive),35% (inactive),93.8% (active),-9% (inactive),33% (inactive),94.3% (active),6% (inactive),41% (inactive),98.2% (active)
NC(Cc1nn[nH]n1)C(=O)O (stereo unspecified),3% (inactive),-15% (inactive),-13.2% (inactive),-6% (inactive),-10% (inactive),-5.95% (inactive),-16% (inactive),-15% (inactive),-42.8% (inactive),-11% (inactive),-6% (inactive),22.4% (inactive),10% (inactive),-13% (inactive),0.95% (inactive),-18% (inactive),-6% (inactive),-23% (inactive)
CN=c1ss/c(=N\C(=S)N(C)C)n1-c1ccccc1,-10% (inactive),-10% (inactive),-17.1% (inactive),-11% (inactive),7% (inactive),-7.45% (inactive),13% (inactive),-20% (inactive),-18.6% (inactive),8% (inactive),13% (inactive),4.45% (inactive),4% (inactive),7% (inactive),42.5% (inactive),-20% (inactive),3% (inactive),-22.5% (inactive)
Nc1ccc2nc(Nc3ccc(Cl)c(Cl)c3)cnc2c1,-17% (inactive),97% (active),85.7% (active),-1% (inactive),97% (active),86.5% (active),7% (inactive),97% (active),87.7% (active),14% (inactive),97% (active),87.2% (active),28% (inactive),95% (active),83.8% (active),25% (inactive),87% (active),80.8% (active)
CC(C)=CCC/C(C)=C/COc1ccc(/C=C2/C(=O)N(O)[C@@H](C)C(=O)N2O)cc1,51% (inactive),97% (active),80.8% (active),52% (inactive),98% (active),78.2% (active),66% (inactive),92% (active),78.9% (active),54% (inactive),89% (active),70.7% (active),68% (inactive),97% (active),83.3% (active),32% (inactive),96% (active),79.2% (active)
CC(C)OC(=O)CCCCCC1CCCCC1,6% (inactive),9% (inactive),0.95% (inactive),-2% (inactive),2% (inactive),13.5% (inactive),3% (inactive),11% (inactive),1.4% (inactive),10% (inactive),6% (inactive),31.7% (inactive),8% (inactive),3% (inactive),-0.25% (inactive),4% (inactive),7% (inactive),8.8% (inactive)
Cc1cc(S(=O)(=O)Nc2nc(N)nc(N(C)C)n2)c(SC(C(=O)O)c2ccccc2)cc1Cl (stereo unspecified),-11% (inactive),-4% (inactive),-8.65% (inactive),-3% (inactive),-15% (inactive),14.1% (inactive),-11% (inactive),-8% (inactive),-0.25% (inactive),-15% (inactive),4% (inactive),93.2% (active),14% (inactive),-17% (inactive),16.1% (inactive),-9% (inactive),-3% (inactive),5.3% (inactive)
